In all, about 5,500 compounds went through this assay and about 2,000 (36%) were called active. About 18% were inconclusive and are not listed. No stated cut-off is given here; in the data, active means normalized growth mostly below about 0.91 (no sharp cut-off); inconclusive means no clear call, values can overlap the other calls; inactive means mostly above about 0.92. This is one part of the list.
Assay: chemical genetic growth profiling, strain panel (AID 1159580);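 further: tested at 20 µM; growth read once vehicle control cultures reached saturation at 30 °C; 1 = growth at the plate median or of vehicle wells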
Settings: S. cerevisiae deletion strains, growth OD

Measured: normalized growth

FC(F)(F)c1cccc(N2CCNCC2)c1
inactive: locus YAL013W, strain DEP1, stronger effect = lower value 1 | locus YAL021C, strain ccr4, stronger effect = lower value 0.992 | locus YAL026C, strain drs2, stronger effect = lower value 1 | locus YAL030W, strain snc1, stronger effect = lower value 0.99 | locus YBL061C, strain skt5, stronger effect = lower value 0.992 | locus YBR009C, strain hhf1, stronger effect = lower value 0.978 | locus YBR021W, strain FUR4, stronger effect = lower value 0.991 | locus YBR023C, strain chs3, stronger effect = lower value 0.996 | locus YBR171W, strain sec66, stronger effect = lower value 1.01 | locus YBR229C, strain ROT2, stronger effect = lower value 1.01 | locus YBR231C, strain swc5, stronger effect = lower value 0.99 | locus YBR279W, strain paf1, stronger effect = lower value 1 | locus YCL011C, strain gbp2, stronger effect = lower value 0.999 | locus YCL016C, strain dcc1, stronger effect = lower value 0.991 | locus YCL029C, strain bik1, stronger effect = lower value 0.996 | locus YCL061C, strain MRC1, stronger effect = lower value 1 | locus YCL069W, strain vba3, stronger effect = lower value 1 | locus YCR088W, strain abp1, stronger effect = lower value 1.01 | locus YDL005C, strain med2, stronger effect = lower value 1 | locus YDL035C, strain GPR1, stronger effect = lower value 1 | locus YDL040C, strain nat1, stronger effect = lower value 0.988 | locus YDL074C, strain BRE1, stronger effect = lower value 0.994 | locus YDL101C, strain DUN1, stronger effect = lower value 1 | locus YDL134C, strain PPH21, stronger effect = lower value 1.01 | locus YDL185W, strain tfp1, stronger effect = lower value 0.994 | locus YDL192W, strain arf1, stronger effect = lower value 0.995 | locus YDR001C, strain nth1, stronger effect = lower value 1.01 | locus YDR069C, strain doa4, stronger effect = lower value 0.973 | locus YDR101C, strain arx1, stronger effect = lower value 0.994 | locus YDR137W, strain rgp1, stronger effect = lower value 1 | locus YDR159W, strain sac3, stronger effect = lower value 0.956 | locus YDR162C, strain NBP2, stronger effect = lower value 1.01 | locus YDR195W, strain ref2 0.928 | locus YDR297W, strain sur2, stronger effect = lower value 1 | locus YDR318W, strain mcm21, stronger effect = lower value 0.989 | locus YDR334W, strain swr1, stronger effect = lower value 1.01 | locus YDR335W, strain msn5, stronger effect = lower value 0.993 | locus YDR388W, stronger effect = lower value 0.977 | locus YDR392W, strain spt3, stronger effect = lower value 0.89 | locus YDR502C, strain sam2, stronger effect = lower value 0.98 | locus YEL003W, strain gim4, stronger effect = lower value 1.01 | locus YEL037C, strain rad23, stronger effect = lower value 1 | locus YEL061C, strain CIN8 (second series), stronger effect = lower value 1.01 | locus YEL061C, strain CIN8, stronger effect = lower value 1.01 | locus YER015W, strain faa2, stronger effect = lower value 0.994 | locus YER016W, strain bim1, stronger effect = lower value 0.995 | locus YER110C, stronger effect = lower value 0.976 | locus YER111C, strain swi4, stronger effect = lower value 0.999 | locus YER155C, strain BEM2 (second series), stronger effect = lower value 0.93 | locus YER155C, strain BEM2, stronger effect = lower value 1.01 | locus YER167W, strain BCK2, stronger effect = lower value 1 | locus YFR010W, strain ubp6, stronger effect = lower value 1.03 | locus YGL078C, strain dbp3, stronger effect = lower value 0.973 | locus YGL086W, strain mad1, stronger effect = lower value 0.983 | locus YGL167C, strain pmr1, stronger effect = lower value 0.981 | locus YGL173C, strain kem1, stronger effect = lower value 1.01 | locus YGL227W, strain vid30, stronger effect = lower value 1 | locus YGL240W, strain doc1, stronger effect = lower value 0.962 | locus YGL248W, strain PDE1, stronger effect = lower value 1.01 | locus YGL253W, strain hxk2, stronger effect = lower value 1.02 | locus YGR135W, strain pre9, stronger effect = lower value 0.953 | locus YGR229C, strain SMI1, stronger effect = lower value 0.987 | locus YGR252W, strain gcn5, stronger effect = lower value 0.932 | locus YHR013C, strain ard1, stronger effect = lower value 0.961 | locus YHR027C, strain rpn1, stronger effect = lower value 0.994 | locus YHR030C, strain SLT2, stronger effect = lower value 1.01 | locus YHR079C, strain IRE1 (second series), stronger effect = lower value 0.998 | locus YHR094C, strain hxt1, stronger effect = lower value 0.992 | locus YHR129C, strain ARP1, stronger effect = lower value 1.01 | locus YHR142W, strain chs7, stronger effect = lower value 1.02 | locus YHR200W, strain rpn10, stronger effect = lower value 0.987 | locus YIL066C, strain RNR3, stronger effect = lower value 1.02 | locus YIL073C, strain SPO22, stronger effect = lower value 1.08 | locus YIL125W, strain kgd1, stronger effect = lower value 0.974 | locus YIR030C, strain dcg1, stronger effect = lower value 1 | locus YJL092W, strain hpr5, stronger effect = lower value 1.01 | locus YJL095W, strain BCK1 (second series), stronger effect = lower value 0.995 | locus YJL095W, strain BCK1, stronger effect = lower value 1.02 | locus YJL115W, strain asf1, stronger effect = lower value 0.998 | locus YJL129C, strain trk1, stronger effect = lower value 1.03 | locus YJL134W, strain LCB3, stronger effect = lower value 1 | locus YJL154C, strain vps35, stronger effect = lower value 1 | locus YJL164C, strain tpk1, stronger effect = lower value 0.993 | locus YJL166W, strain qcr8, stronger effect = lower value 0.987 | locus YJL168C, strain set2, stronger effect = lower value 0.987 | locus YJL187C, strain SWE1 (second series), stronger effect = lower value 1.01

From PubChem BioAssay AID1159580 (chemical genetic matrix, 2015)
